Compound activity from PubChem BioAssay.
Shown are actives, neighbours in structure and some others; about 21% of the full set was active somewhere.
DT40 TDP1 CPT – growth inhibition of DT40 Tdp1-/-;hTDP1 cells with camptothecin (screen for TDP1 inhibitors). chicken DT40 Tdp1-/-;hTDP1 cells + 20 nM CPT, ATP luminescence, 48 h. Potency, µM (titrated, usually from 46.2 µM), actives largely listed as inhibitors. 420,000 tested, 12% active; further: nearly all actives have a fitted effect of over 55% in size
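Cell growth measured by CellTiter-Glo luminescence after a minimum 48 h, 37 C compound exposure with 20 nM CPT in Tdp1-knockout DT40 cells stably expressing hTDP1, seeded 400/well; qHTS titration format.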
Gal4-VP16 FLuc – counter-screen for ROR gamma inhibitors: Gal4-VP16 reporter. Drosophila S2 Gal4-VP16 UAS-luciferase, luminescence, 20 h. Potency, µM (titrated, usually from 53.6 µM), actives largely listed as inhibitors. 310,000 tested, 3.5% active. AID 2546;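 further: Gal4-VP16 expression switched on by copper sulfate through the metallothionein promoter; nearly all actives have a fitted effect of over 50% in size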
IL1B secr inh – inflammasome signaling inhibition, IL-1 beta readout. THP-1 LPS/ATP IL-1B secretion, AlphaLISA, 16 h; stronger effect = lower value. activity change, % at 57.5 µM. 360,000 tested, 4.7% active; in the data active means activity change below about -50%; inconclusive means mostly about -30% to -49%
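THP-1 cells pretreated 1 hr with compounds (up to 57.5 uM final), then stimulated with LPS (250 ng/mL final) plus ATP (1.25 mM final); secreted IL-1B measured by AlphaLISA after 16 hr, decreased signal indicating inhibition.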
TDP1 cell noCPT – qHTS for Inhibitors of human tyrosyl-DNA phosphodiesterase 1 (TDP1): qHTS in cells in absence of CPT. 420,000 tested, 15% active. DT40 Tdp1-/- hTDP1 cells, no CPT, ATP luminescence, 48 h. Potency, µM (highest dose often 46.2 µM), actives largely listed as inhibitors; further: nearly all actives have a fitted effect of over 55% in size
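Readout: luminescence from CellTiter-Glo after 30 min in the dark at RT. Cells: DT40 Tdp1-/- with stable hTDP1, 400/well. Exposure: compounds alone, ≥48 hr, 37 °C.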
RORgamma inh – inhibitors of mouse ROR gamma transcriptional activity; Potency, µM (titrated, usually from 53.6 µM), most hits filed as inhibitors; Drosophila S2 Gal4-RORgamma UAS-luciferase reporter, 20 h; P51450; 310,000 tested, 5.4% active; further: nearly all actives have a fitted effect of over 60% in size
Target sequence (P51450 whole entry, looked up, the tested form may be a part): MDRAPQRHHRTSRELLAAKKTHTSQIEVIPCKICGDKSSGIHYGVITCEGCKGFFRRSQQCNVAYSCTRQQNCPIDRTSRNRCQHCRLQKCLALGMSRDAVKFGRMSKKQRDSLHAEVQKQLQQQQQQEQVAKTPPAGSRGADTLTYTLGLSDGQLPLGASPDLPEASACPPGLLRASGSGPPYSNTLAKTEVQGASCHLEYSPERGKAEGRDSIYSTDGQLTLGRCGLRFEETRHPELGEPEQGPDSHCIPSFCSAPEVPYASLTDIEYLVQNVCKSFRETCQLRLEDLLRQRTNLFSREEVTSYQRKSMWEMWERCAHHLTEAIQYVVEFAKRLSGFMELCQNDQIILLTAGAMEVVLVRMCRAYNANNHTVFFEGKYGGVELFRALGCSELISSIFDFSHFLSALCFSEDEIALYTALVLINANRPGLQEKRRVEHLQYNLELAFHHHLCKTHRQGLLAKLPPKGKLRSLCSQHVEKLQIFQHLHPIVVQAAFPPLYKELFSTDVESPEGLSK
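Drosophila Schneider cells stably carrying a metallothionein-driven Gal4 DBD–ROR gamma fusion and a UAS-Photinus luciferase reporter were exposed to compound for 1 hr, then induced with copper sulfate (700 uM final) for 20 hr at ambient temperature before luminescence reading.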
ELG1 repair inh – ELG1-dependent DNA repair inhibition. 330,000 tested, 2.3% active. HEK293T ELG1-luciferase reporter, luminescence, 16 h; DNA damage induced by 5-fluorouridine. AID 504467. Potency, µM (highest dose often 46.1 µM), most hits filed as inhibitors; further: nearly all actives have a fitted effect of over 55% in size
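Cells (2,000 per well) received 5-fluorouridine plus test compound or DMSO and were incubated 16 hr at 37 °C, 5% CO2. Luciferase activity was read by luminescence 30 min after ONE-Glo addition; signal suppression marked inhibition of damage-induced ELG1 function.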
Large screens that a line does not name were inactive. Unless noted, the call rests on the fitted dose curve; in most records, active means well fitted curve in the direction sought with a large enough effect; inconclusive means small, poorly fitted or top-dose-only effect, or another doubt; inactive means no such curve, though single readings can be large; an effect the other way counts as inactive or inconclusive.

CC(=O)c1ccc(OC2C=CC(c3ccc(Cl)cc3)OC2CO)cc1 (centres undefined)	none (no result: DT40 TDP1 CPT, IL1B secr inh, TDP1 cell noCPT, ELG1 repair inh)
O=C(c1ccc2nc3ccccc3c(=O)n2c1)N1CCN(Cc2ccc3c(c2)OCO3)CC1	DT40 TDP1 CPT 29µM, IL1B secr inh inconclusive, TDP1 cell noCPT inconclusive, ELG1 repair inh inconclusive
CCOC(=O)c1c(C)[nH]c(C2=NNC(=Nc3ccccc3OC)SC2)c1C	DT40 TDP1 CPT inconclusive, IL1B secr inh -62, TDP1 cell noCPT 18µM, ELG1 repair inh inconclusive
O=C(CSc1ccc(Cl)cc1)Nc1cccc(NC(=O)c2ccco2)c1	DT40 TDP1 CPT inconclusive, IL1B secr inh -65.8
Nc1c(S(=O)(=O)c2cccs2)c2nc3ccccc3nc2n1Cc1ccc2c(c1)OCO2	DT40 TDP1 CPT inconclusive, IL1B secr inh -67, TDP1 cell noCPT inconclusive, ELG1 repair inh inconclusive
Cc1[nH]n(C(N)=S)c(=O)c1N=Nc1ccc([N+](=O)[O-])cc1Cl	DT40 TDP1 CPT inconclusive, Gal4-VP16 FLuc 3.5µM, TDP1 cell noCPT 2.9µM, RORgamma inh 0.71µM
O=C(O)CC(NS(=O)(=O)c1ccc(Br)s1)c1ccccc1 (centres undefined)	none (no result: Gal4-VP16 FLuc, IL1B secr inh, RORgamma inh, ELG1 repair inh)
COC(=O)c1c(NC(=O)Cc2coc3cc(C)ccc23)sc2c1CCC2	TDP1 cell noCPT 3.3µM (no result: Gal4-VP16 FLuc, IL1B secr inh, RORgamma inh, ELG1 repair inh)
O=Cc1c(-c2ccccc2)cc2oc3ccccc3cc1-2	DT40 TDP1 CPT inconclusive, TDP1 cell noCPT 13µM, ELG1 repair inh inconclusive
CC(C)=CCOc1ccc(/C=C/C(=O)c2ccc(OCC=C(C)C)cc2OCC(=O)O)cc1	RORgamma inh inconclusive (no result: IL1B secr inh, ELG1 repair inh)
COc1ccc(-n2c(/C=C(\C)O)nc(=O)c3c(C)cc(C)nc32)cc1	DT40 TDP1 CPT inconclusive, TDP1 cell noCPT inconclusive, ELG1 repair inh 8.2µM
COc1ccccc1-c1cccc([C@@H]2C[C@H]3[C@H](CON3C)CN2C(C)=O)c1	none (no result: Gal4-VP16 FLuc, RORgamma inh, ELG1 repair inh)
O=c1c2cc3c(nc2ncn1Cc1ccccc1F)CCCC3	DT40 TDP1 CPT 18.4µM, TDP1 cell noCPT inconclusive (no result: Gal4-VP16 FLuc, IL1B secr inh, RORgamma inh, ELG1 repair inh)
COC(=O)c1cnn(-c2ccc(C(=O)Nc3ccc(C(C)=O)cc3)cc2)c1N	none (no result: Gal4-VP16 FLuc, IL1B secr inh, RORgamma inh, ELG1 repair inh)
CC(=O)N(c1ccc2ccccc2c1)C1SC(=O)N(c2cccc(C)c2)C1=O (centres undefined)	none (no result: Gal4-VP16 FLuc, IL1B secr inh, RORgamma inh, ELG1 repair inh)
COc1ccccc1NS(=O)(=O)c1cccc(NC(=O)c2nn(C)c(=O)c3ccccc23)c1	DT40 TDP1 CPT inconclusive, TDP1 cell noCPT 23µM, ELG1 repair inh inconclusive (no result: Gal4-VP16 FLuc, RORgamma inh)
Cc1cccc(NC(=O)CN2CCN(C(=O)CN3C(=O)NC4(CCCCC4C)C3=O)CC2)c1C (centres undefined)	DT40 TDP1 CPT inconclusive (no result: Gal4-VP16 FLuc, RORgamma inh, ELG1 repair inh)
Cc1ccc2onc(CC(=O)Nc3cc(F)ccc3F)c2c1	none (no result: Gal4-VP16 FLuc, IL1B secr inh, RORgamma inh, ELG1 repair inh)
O=C(Nc1ccc(Nc2ccccc2)cc1)C1CC1	DT40 TDP1 CPT 7.31µM, TDP1 cell noCPT 6.51µM, RORgamma inh inconclusive, ELG1 repair inh inconclusive
COc1ccc2cc(C3=CCCC3(C)C(=O)O)ccc2c1 (centres undefined)	TDP1 cell noCPT inconclusive (no result: Gal4-VP16 FLuc, RORgamma inh, ELG1 repair inh)
COc1ccccc1C1CC(c2ccc(F)cc2)Nc2ncnn21 (centres undefined)	DT40 TDP1 CPT 7.31µM, TDP1 cell noCPT 20.6µM
Cn1c(=O)n(CCCOc2ccc(Br)cc2)c2ccccc21	Gal4-VP16 FLuc inconclusive, TDP1 cell noCPT inconclusive, RORgamma inh 10µM (no result: ELG1 repair inh)
CCN(C[C@H]1N[C@@](C)(C(=O)OC)[C@H]2C(=O)N(C)C(=O)[C@@H]12)C(=O)Nc1ccccc1	none (no result: Gal4-VP16 FLuc, RORgamma inh)
COC(=O)C1=C(C)N(CC2CC2)C(=NCc2cccc(Cl)c2)N[C@H]1c1ccccc1	DT40 TDP1 CPT 16µM, IL1B secr inh -62, TDP1 cell noCPT inconclusive
CO/N=C(\C(=O)N[C@@H]1C(=O)N2C(C(=O)O)=C(CSc3cnns3)CS[C@H]12)c1csc(N)n1	none (no result: Gal4-VP16 FLuc, IL1B secr inh, RORgamma inh, ELG1 repair inh)
CCOC(=O)c1cccc(NC(=O)C2CCN(S(=O)(=O)c3cn(C)cn3)CC2)c1	none (no result: Gal4-VP16 FLuc, IL1B secr inh, RORgamma inh, ELG1 repair inh)
COc1cc(NC(=O)c2csc(N)n2)cc(C(=O)Nc2cccc(C(F)(F)F)c2)c1	DT40 TDP1 CPT 4.61µM, TDP1 cell noCPT 2.91µM, ELG1 repair inh 23.1µM
